Most compounds without a hit are left out; they make up all but 3% or so of the library.
m-calpain inh: inhibitors of pig calpain II, primary screen, biochemical, fluorogenic peptide substrate, 1536-well; 220,000 compounds, 0.37% hits; purified calpain II, 30 min; inhibition, % at 16 µM;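 active = inhibition above about 50%, limit read from the data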
L929 necroptosis: inhibitors of zVAD-triggered necroptosis, primary screen, L929 cells; 220,000 compounds, 0.38% hits; AID 1377, 2008; viability rescue, % at 10 µM; L929 zVAD necroptosis rescue, ATP luminescence, 24 h; with zVAD 60 µM;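 active = activation, scaled between plate controls, above about 75%, limit read from the data; inactive = activation under that limit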
ROMK primary: ROMK potassium channel modulators, primary screen, cell-based, thallium flux, MLSMR library; ATP-sensitive inward rectifier potassium channel 1 (Homo sapiens), P48048; Tet-inducible ROMK, thallium flux fluorescence; actives lie on both sides; B-score at 10 µM; 130,000 compounds, 2% hits; AID 1918, 2009;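 active = signal ratio slope over the read window, or its plate-corrected B-score, at least 3 SD from the plate mean, either direction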;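 also: B-score of the F/F0 ratio slope over 7 to 12 s after thallium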
14-3-3 Bad PPI: inhibitors of 14-3-3 zeta/Bad binding, primary screen, biochemical, TR-FRET, bovine 14-3-3 zeta | 220,000 compounds, 0.71% hits | inhibition, % at 21.7 µM | AID 781, 2007 | TR-FRET 14-3-3zeta/Dy647-pBad peptide displacement, 1 h | 14-3-3 protein zeta/delta (Bos taurus), P63103;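 active = inhibition above about 70%, limit read from the data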
Target sequence (P63103 whole entry, looked up): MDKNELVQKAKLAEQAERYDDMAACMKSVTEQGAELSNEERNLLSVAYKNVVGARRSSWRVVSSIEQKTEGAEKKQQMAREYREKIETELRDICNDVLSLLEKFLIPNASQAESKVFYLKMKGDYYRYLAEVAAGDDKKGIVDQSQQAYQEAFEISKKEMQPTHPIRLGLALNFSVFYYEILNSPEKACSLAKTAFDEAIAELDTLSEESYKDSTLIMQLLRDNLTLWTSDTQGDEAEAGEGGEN
HMGR II inh: inhibitors of E. faecalis class II HMGR, primary screen, biochemical, Enterococcus faecalis. HMG-CoA reductase (Enterococcus faecalis, mvaE). purified E. faecalis HMGR, NADPH absorbance 340 nm kinetic. inhibition, % at 10 µM. 190,000 compounds, 0.41% hits. AID 1066, 2008;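 active = inhibition above a set limit, the median over all tested compounds plus 3 SD, cut at about 9.5% in these data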;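 also: enzyme runs in reverse so mevalonate oxidation gives rising NADPH absorbance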
TNF necrop inh: inhibitors of TNF-alpha triggered necroptosis, primary screen, cell-based, Jurkat FADD-/-, single concentration; 220,000 compounds, 0.068% hits; activation (protection from cell death), % at 10 µM; Jurkat FADD-/- TNF necroptosis rescue, ATP luminescence, 24 h; 0 = TNF only, 100 = no-TNF cells;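 active = activation, meaning protection from cell death, of at least 50% relative to plate controls; inactive = activation below 50%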;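 also: necroptosis triggered by 40 ng/mL TNF-alpha added together with compound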
ROMK hit retest: ROMK channel modulator hit retest, confirmation, cell-based, thallium flux, duplicate, resupplied hits; normalized thallium flux (F/F0 slope) at 10 µM; 3,000 compounds, 54% hits; shares compounds with ROMK primary; fluorescence ratio; active compounds read low;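 active = Flux at 10 µM at least 3 SD below or above vehicle control mean in one or both replicates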
A number is an active result; i = inactive; nt = no result given.

SMILES | m-calpain inh | L929 necroptosis | ROMK primary | 14-3-3 Bad PPI | HMGR II inh | TNF necrop inh | ROMK hit retest
CN(C)c1ccc(/C=C/[N+](=O)[O-])cc1 | i | i | -4.1 | i | i | i | 0.037
CCOC(=O)[C@]1(C#N)[C@@H]2C=CC(C(C)=O)=CN2[C@@H](C(N)=O)[C@@H]1c1ccsc1 | i | i | -3.6 | i | i | i | 0.049
C/C(=C\c1ccc(N(C)C)cc1)[N+](=O)[O-] | i | i | -3.7 | i | i | i | 0.051
CN1C(=O)C(=Cc2ccccc2Oc2ccc(Cl)cc2)C(=O)N(C)C1=O | i | i | nt | i | i | i | i
CCOc1ccc(N2C(=O)NC(=O)/C(=C\c3ccc(N4CCCCC4)o3)C2=O)cc1 | i | i | nt | i | i | i | 0.044
COC(=O)C1C=C2c3cccc4[nH]cc(c34)CC2N(C)C1 (stereo not drawn) | i | i | nt | i | nt | i | 0.054
CC(Cl)(Cl)/C(=N/P(=S)(N1CCOCC1)N1CCOCC1)N1CCOCC1 | i | i | nt | i | nt | i | nt
Cc1ccc(-n2cc(CNC(C)Cc3cnccn3)c(-c3cccc(C)c3)n2)cc1 (stereo not drawn) | i | i | -3.6 | i | i | i | 0.06
CN1C(=O)C(=Cc2ccccc2OCc2ccc(Cl)cc2)C(=O)N(C)C1=O | i | i | nt | i | i | i | nt
CCC(=Nc1ccc2c(c1)CCC2)c1c(O)n(-c2ccc(OC)cc2)c(=O)[nH]c1=O | i | i | i | i | nt | i | nt
CCCCC(=O)N/N=C/c1c(O)n(CC)c(=S)[nH]c1=O | i | i | 1.9 | i | i | i | i
O=C1NC(=O)N(c2ccc3c(c2)OCO3)C(=O)/C1=C/c1ccc(N2CCCC2)o1 | i | nt | nt | i | i | i | nt
CN(C)C(Cc1ccccc1)C(=O)c1ccccc1 (stereo not drawn) | i | i | nt | i | i | i | i
O=C1NC(=O)C(=Cc2ccc(Sc3ccccc3)o2)C(=O)N1 | i | i | nt | i | nt | i | nt
CN(C)c1nc(OCCNC(=O)COc2ccc(Cl)cc2Cl)nc(N2CCCCC2)n1 | i | i | nt | i | i | i | nt
O=C1OCCC1NC1=NCCC1 (stereo not drawn) | i | i | i | i | i | i | nt
CC1CCC(C(C)C)C(OC(=O)Cn2c(COc3ccccc3)[n+](C)c3ccccc32)C1 (stereo not drawn) | i | i | -8.8 | i | nt | i | 0.037
CN1C(=O)C(=Cc2sc(=O)n(-c3ccccc3)c2N(C)C)C(=O)N(C)C1=O | i | i | nt | i | nt | i | nt
O=c1[nH]c(O)c(/C=C2/C=CC(c3cc(Cl)ccc3Cl)=N2)c(=O)[nH]1 | i | i | nt | i | nt | i | nt
COc1ccc(Nc2ncc(C(=O)N3CCC4(CC3)OCCO4)c3ccccc23)cc1 | i | i | i | i | i | i | nt
Cn1c(O)c(C=Nc2ccccc2-c2ccccc2)c(=O)n(C)c1=O | i | i | i | i | nt | i | nt
CSCCC(N=Cc1c(O)n(-c2ccc(Cl)cc2)c(=O)[nH]c1=O)C(=O)OC(C)(C)C (stereo not drawn) | i | i | i | i | i | i | nt
CN(C)c1ccc(C(=O)c2ccc(N(C)C)cc2)cc1 | i | i | i | i | i | i | nt
CC1(C)C[C@H]2C=C(C=O)[C@]3(C=O)C[C@]3(C)[C@H]2C1 | i | i | -9.9 | i | i | i | 0.05
CN1C(=O)C(=Cc2ccc(Sc3ccccc3)o2)C(=O)N(C)C1=O | i | i | -5.6 | i | i | i | 0.056
CCC(CO)NC(=O)C1C=C2c3cccc4[nH]cc(c34)CC2N(C)C1 (stereo not drawn) | i | i | nt | i | nt | i | nt
Cn1c(O)c(/C=C/C=Nc2ccccc2)c(=O)n(C)c1=O | i | i | nt | i | i | i | 0.051
CC(=O)OC1(c2ccccc2)CCN(C2CCCCC2)CC1C (stereo not drawn) | i | i | nt | i | i | i | nt

High-throughput results from PubChem.
